{"source": "PubChem BioAssay (NCATS)", "note": "Unmarked numbers belong to inactive results. Calls come from the whole dose curve; as a rule, active = well fitted curve in the direction sought with a large enough effect; inconclusive = small, poorly fitted or top-dose-only effect, or effect the other way, or another doubt; inactive = no such curve, though single readings can be large or run the other way.", "data": [{"test": "qHTS of Nrf2 Activators: LOPAC Validation (AID 624149); note: 0% is about no effect", "settings": "Nrf2/ARE reporter cell assay; series mostly up to 46.1 µM; activation: at the top concentration", "outline": "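ARE reporter activation measured in AREc32 firefly luciferase cells after 24 hr compound exposure; Steady-Glo luminescence.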", "units": {"activation": "%"}, "values": [{"smiles": "CCCn1c(=O)c2c(ncn2C)n(CCC)c1=O", "activation": 1.95}, {"smiles": "C=CCN1CCc2c(cc(O)c(O)c2Cl)C(c2ccccc2)C1", "note": "(centres undefined)", "activation": -1.58}, {"smiles": "CCN(CC)CCCCCCCCOC(=O)c1cc(OC)c(OC)c(OC)c1", "activation": 0.811}, {"smiles": "CC1CNCCN1S(=O)(=O)c1cccc2cnccc12", "note": "(centres undefined)", "activation": -2.83}, {"smiles": "Clc1nccc2c1ccc1ccccc12", "activation": -1.68}, {"smiles": "NCCS(=O)O", "activation": -1.72}, {"smiles": "N[C@@H](Cc1c[nH]c2ccccc12)C(=O)O", "activation": -1.99}, {"smiles": "CN(C)C(=O)/N=N/C(=O)N(C)C", "activation": 0.249}, {"smiles": "O=[N+]([O-])c1cccc2cn[nH]c12", "activation": -2.18}, {"smiles": "C=C1C(=O)O[C@@H]2[C@H]3O[C@]3(C)CCC=C(C)CC[C@@H]12", "activation": -2.02}, {"smiles": "NCCCCN=C(N)N", "activation": -2.38}, {"smiles": "C=CCn1c(=O)c2c(nc(-c3ccc(S(=O)(=O)O)cc3)n2C)n(C)c1=O", "activation": -1.73}, {"smiles": "Nc1ncnc2c1ncn2C1CCCO1", "note": "(centres undefined)", "activation": -1.76}, {"smiles": "Oc1ccc(Cn2cc[nH]c2=S)cc1", "activation": 0.921}, {"smiles": "CNC(=O)c1cc2c(cn1)[nH]c1ccccc12", "activation": 0.662}, {"smiles": "CSC(N)=NCCC[C@H](N)C(=O)O", "activation": -1.03}, {"smiles": "NC(C(=O)N[C@@H]1C(=O)N2C(C(=O)O)=C(Cl)CS[C@H]12)c1ccccc1", "note": "(some centres undefined)", "activation": -1.05}, {"smiles": "CC1=C(C(=O)O)N2C(=O)[C@@H](NC(=O)C(N)C3=CCC=CC3)[C@H]2SC1", "note": "(some centres undefined)", "activation": -1.75}, {"smiles": "COc1ccccc1N1CCN(CCCNc2c(C)c(=O)n(C)c(=O)n2C)CC1", "activation": 0.692}, {"smiles": "CNc1cc(NS(=O)(=O)c2ccc(N)cc2)nc(NC)n1", "activation": 0.0192}, {"smiles": "CCCN(CCc1ccccc1)C1CCc2c(O)cccc2C1", "note": "(centres undefined)", "activation": -2.37}, {"smiles": "O=C(O)C1CN(CCCP(=O)(O)O)CCN1", "note": "(centres undefined)", "activation": -0.331}, {"smiles": "Nc1ccc(-c2nc3ccc(-c4nc5ccc(N)cc5[nH]4)cc3[nH]2)cc1", "activation": -1.49}, {"smiles": "O=C(O)Cc1c[nH]c2ccc(O)cc12", "activation": 6.33}, {"smiles": "CCN(CC)CCOC(=O)c1cc(Cl)c(N)cc1OC", "activation": -1.23}, {"smiles": "CSC(=N)N", "activation": 0.874}, {"smiles": "N#CC(C#N)=C(N)/C(C#N)=C/c1ccc(O)cc1", "activation": 0.75}, {"smiles": "CCCCOC(=O)NS(=O)(=O)c1sc(CC(C)C)cc1-c1ccc(Cn2c(CC)nc3c(C)cc(C)nc32)cc1", "activation": 0.632}, {"smiles": "N[C@@H](Cc1ccc(O)c(I)c1)C(=O)O", "activation": 0.313}, {"smiles": "N[C@@H](CCCC(=O)O)C(=O)O", "activation": -2.09}, {"smiles": "NS(=O)(=O)c1cccc2c1c([N+](=O)[O-])cc1nc(O)c(O)nc12", "activation": -1.79}, {"smiles": "O=C(O)c1ccccc1Nc1cccc(OCc2ccc3ccccc3n2)c1", "activation": -2.08}, {"smiles": "NC(N)=N[C@@H](CCC(=O)O)C(=O)O", "activation": -2.02}, {"smiles": "Oc1cc(O)c2c(c1)O[C@H](c1ccc(O)c(O)c1)[C@@H](O)C2", "activation": -2.57}]}]}
